Measured values taken from PubChem BioAssay (EPA / NIEHS).
Calls of active or inactive are those of the source. How the source made its calls: active means hit-call score of the fitted dose curve at least 0.9, where 1 is the maximum; inactive means score below 0.9.

Legend:
[1] = ATG_CRE_CIS: Attagene CIS-FACTORIAL HepG2 Assay for human cAMP Responsive Element (CRE) binding protein 3 (AID 2282926); conditions: HepG2 CRE cis-reporter, Attagene multiplexed mRNA; actives raise or lower the signal
Method in brief: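 Readout: fluorescently labelled reporter transcripts resolved by capillary electrophoresis after RT-PCR, taken 24 h post-dosing in transfected HepG2. Endogenous transcription factor activity drives each cis-element reporter; gain or loss of signal fitted relative to DMSO control.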

[2] = target: CCAAT/enhancer-binding protein beta (Homo sapiens) (UniProt P17676); test: ATG_C_EBP_CIS: Attagene CIS-FACTORIAL HepG2 Assay for human CCAAT/Enhancer Binding Protein (C/EBP) beta (AID 2282927); conditions: HepG2 Attagene cis-factorial transcription factor reporter; actives raise or lower the signal
Sequence of CCAAT/enhancer-binding protein beta (Homo sapiens) (P17676 whole entry, looked up, the tested form may be a part): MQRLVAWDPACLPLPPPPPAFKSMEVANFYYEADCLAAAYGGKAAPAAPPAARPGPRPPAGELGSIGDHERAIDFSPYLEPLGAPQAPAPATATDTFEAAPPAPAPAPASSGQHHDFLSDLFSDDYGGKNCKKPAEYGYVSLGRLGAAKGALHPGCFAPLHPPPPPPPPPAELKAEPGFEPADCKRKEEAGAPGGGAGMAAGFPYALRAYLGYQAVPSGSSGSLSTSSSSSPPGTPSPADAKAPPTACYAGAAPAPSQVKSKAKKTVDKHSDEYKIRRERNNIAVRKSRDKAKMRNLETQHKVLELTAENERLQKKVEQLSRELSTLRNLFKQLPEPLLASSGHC
Method in brief: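 Endogenous C/EBPb-driven reporter transcripts measured in transfected human HepG2 cells at 24 h via RT-PCR and capillary electrophoresis of labelled fragments. Activity fitted in both directions relative to DMSO baseline.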

[3] = ATG_CMV_CIS: Attagene CIS-FACTORIAL HepG2 Assay for human CMV (Internal Marker) (AID 2282928); conditions: HepG2 CMV promoter reporter, transcription factor profiling; actives raise or lower the signal;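 further: endpoint acts as a background internal control marker rather than a target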
Method in brief: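 Reporter transcripts from transfected HepG2 cells are isolated after 24 h of chemical dosing, reverse-transcribed and amplified. Fragments labeled with 6-FAM are cut with HpaI and quantified by capillary electrophoresis; DMSO defines baseline.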

[4] = ATG_DR4_LXR_CIS: Attagene CIS-FACTORIAL HepG2 Assay for human Liver X Receptor (LXR), DR4 submotif (AID 2282929); conditions: HepG2 Attagene DR4 cis-reporter, mRNA transcription; actives raise or lower the signal
Method in brief: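 The endpoint is DR4-element-driven reporter transcripts after 24 h chemical exposure of transfected HepG2 cells. These were measured via RT-PCR and capillary electrophoresis, and gain or loss of signal was fitted relative to DMSO controls.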

[5] = target: Aryl hydrocarbon receptor (Homo sapiens) (UniProt P35869); test: ATG_Ahr_CIS: Attagene CIS-FACTORIAL HepG2 Assay for human Aryl Hydrocarbon Receptor (Ahr) (AID 2282930); conditions: HepG2 AhR cis-factorial reporter transcription; actives raise or lower the signal
Sequence of Aryl hydrocarbon receptor (Homo sapiens) (P35869 whole entry, looked up): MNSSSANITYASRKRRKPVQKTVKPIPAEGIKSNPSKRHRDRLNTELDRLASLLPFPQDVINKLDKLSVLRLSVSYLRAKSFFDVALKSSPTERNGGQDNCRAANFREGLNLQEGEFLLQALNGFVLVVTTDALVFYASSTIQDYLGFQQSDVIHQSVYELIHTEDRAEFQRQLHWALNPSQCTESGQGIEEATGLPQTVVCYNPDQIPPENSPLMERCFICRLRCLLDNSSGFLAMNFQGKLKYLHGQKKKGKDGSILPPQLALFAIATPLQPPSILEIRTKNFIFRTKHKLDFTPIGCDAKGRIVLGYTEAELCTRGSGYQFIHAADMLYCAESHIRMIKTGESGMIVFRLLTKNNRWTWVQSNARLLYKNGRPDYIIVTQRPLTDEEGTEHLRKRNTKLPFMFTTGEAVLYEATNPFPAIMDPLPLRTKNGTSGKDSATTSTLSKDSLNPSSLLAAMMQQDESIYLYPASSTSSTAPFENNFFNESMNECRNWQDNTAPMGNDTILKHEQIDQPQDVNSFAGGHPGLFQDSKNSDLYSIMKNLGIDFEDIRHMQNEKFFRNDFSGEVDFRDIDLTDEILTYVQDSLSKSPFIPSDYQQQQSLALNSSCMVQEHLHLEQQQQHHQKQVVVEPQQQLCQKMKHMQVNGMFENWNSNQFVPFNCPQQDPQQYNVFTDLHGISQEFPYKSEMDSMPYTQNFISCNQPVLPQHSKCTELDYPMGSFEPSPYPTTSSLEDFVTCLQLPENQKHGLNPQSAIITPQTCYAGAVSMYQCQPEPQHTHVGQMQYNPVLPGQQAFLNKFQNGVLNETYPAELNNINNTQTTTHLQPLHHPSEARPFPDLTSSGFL
Method in brief: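 Reporter mRNA levels, quantified by RT-PCR and fluorescent capillary electrophoresis, reflect endogenous AhR transcriptional activity in HepG2 cells carrying transfected cis-promoter reporter constructs. Readout at 24 h post-dose; gain or loss fitted against DMSO baseline.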

[6] = ATG_AP_1_CIS: Attagene CIS-FACTORIAL HepG2 Assay for human Activator Protein 1 (AP-1) (AID 2282931); conditions: HepG2 Attagene cis-factorial AP-1 reporter mRNA; actives raise or lower the signal
Method in brief: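 Readout is reporter transcript level from endogenous transcription factor activity, quantified by RT-PCR with fluorescent primer extension and capillary electrophoresis. Transiently transfected HepG2 cells, 24 h exposure. Curves fitted both directions versus DMSO.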

[7] = ATG_AP_2_CIS: Attagene CIS-FACTORIAL HepG2 Assay for human Activator Protein 2 (AP-2) (AID 2282932); conditions: HepG2 AP-2 cis-reporter, Attagene transcription factor profiling; actives raise or lower the signal
Method in brief: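 Transiently transfected HepG2 cells are exposed to chemical for 24 h. Reporter transcripts are then measured as fluorescence following RT-PCR and capillary separation, and gain- or loss-of-signal is fitted relative to DMSO.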

[8] = ATG_BRE_CIS: Attagene CIS-FACTORIAL HepG2 Assay for human Bone Morphogenetic Protein (BMP) Response Element (BRE) (AID 2282933); conditions: HepG2 BMP response element reporter, Attagene transcription factor profiling; actives raise or lower the signal
Method in brief: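 After a 24 h chemical treatment, transiently transfected HepG2 cells were lysed for RNA; reporter transcripts were quantified by fluorescent RT-PCR and capillary electrophoresis, normalised to DMSO.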

[9] = target: Transcription factor E2F1 (Homo sapiens) (UniProt Q01094); test: ATG_E2F_CIS: Attagene CIS-FACTORIAL HepG2 Assay for human E2F Transcription Factor 1 (AID 2282935); conditions: HepG2 Attagene cis-reporter, E2F reporter RNA transcripts; actives raise or lower the signal
Sequence of Transcription factor E2F1 (Homo sapiens) (Q01094 whole entry, looked up): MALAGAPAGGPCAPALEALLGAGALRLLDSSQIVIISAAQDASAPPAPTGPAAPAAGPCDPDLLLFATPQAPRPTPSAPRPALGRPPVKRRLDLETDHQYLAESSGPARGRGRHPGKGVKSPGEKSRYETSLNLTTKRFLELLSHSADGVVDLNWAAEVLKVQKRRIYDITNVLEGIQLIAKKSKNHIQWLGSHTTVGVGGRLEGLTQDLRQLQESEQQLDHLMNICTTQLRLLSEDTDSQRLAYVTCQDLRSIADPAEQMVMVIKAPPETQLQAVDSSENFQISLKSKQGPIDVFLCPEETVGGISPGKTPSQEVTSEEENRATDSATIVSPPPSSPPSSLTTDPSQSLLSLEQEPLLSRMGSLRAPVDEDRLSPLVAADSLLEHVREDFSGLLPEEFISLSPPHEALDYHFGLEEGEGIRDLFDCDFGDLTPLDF
Method in brief: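 Fluorescent RT-PCR products, digested with HpaI for 2 h at 37 C, are separated by capillary electrophoresis. Source RNA comes from transfected HepG2 cultures treated for 24 h.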

[10] = ATG_E_Box_CIS: Attagene CIS-FACTORIAL HepG2 Assay for human Enhancer Box (E-box) (AID 2282936); conditions: HepG2 E-box cis-reporter transcription, actives raise or lower the signal
Method in brief: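 Fluorescent reporter fragments separated by capillary electrophoresis gave the signal; mRNA came from HepG2 cells transfected with cis-element reporters and treated 24 h. Curves fitted bidirectionally relative to DMSO controls.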

[11] = ATG_M_61_CIS: Attagene CIS-FACTORIAL HepG2 Assay for M61 Transcription Factor (Internal Marker) (AID 2282937); conditions: HepG2 Attagene CIS-FACTORIAL M61 internal marker reporter; actives raise or lower the signal
Method in brief: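 Readout is reporter mRNA by RT-PCR, fluorescent primer extension and capillary electrophoresis, with gain or loss fitted relative to DMSO. Transfected HepG2 cells carrying endogenous-TF-driven cis reporters were exposed to chemicals for 24 hours.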

[12] = ATG_M_19_CIS: Attagene CIS-FACTORIAL HepG2 Assay for M19 Transcription Factor (Internal Marker) (AID 2282939); conditions: HepG2 Attagene CIS-FACTORIAL M19 internal marker reporter; actives raise or lower the signal
Method in brief: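 In this multiplexed cell assay, transiently transfected HepG2 reporter units report endogenous transcription-factor activity; after 24 hours of treatment, labelled reporter cDNA fragments are quantified by capillary electrophoresis and fitted bidirectionally against DMSO.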

[13] = ATG_ERE_CIS: Attagene CIS-FACTORIAL HepG2 Assay for Estrogen Response Element (ERE) (AID 2282940); conditions: HepG2 ERE cis-reporter, Attagene RNA transcript; actives raise or lower the signal
Method in brief: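 Measuring endogenous transcription factor output, the assay doses transfected HepG2 cells for 24 hours and quantifies reporter transcripts by fluorescent RT-PCR and capillary electrophoresis, with DMSO as baseline.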

[14] = ATG_Ets_CIS: Attagene CIS-FACTORIAL HepG2 Assay for human Erythroblast Transformation Specific (ETS) (AID 2282941); conditions: HepG2 ETS cis-reporter transcription, actives raise or lower the signal
Method in brief: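 Bidirectional fit versus DMSO of reporter mRNA signal, detected by RT-PCR and capillary electrophoresis in HepG2 cells transiently transfected with cis-element reporters and dosed 24 h.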

[15] = target: Hepatocyte nuclear factor 3-beta (Homo sapiens) (UniProt Q9Y261); test: ATG_FoxA2_CIS: Attagene CIS-FACTORIAL HepG2 Assay for human Forkhead box A2 (FOXA2) (AID 2282942); conditions: HepG2 cis-reporter transcription factor activity, 24 h; actives raise or lower the signal
Sequence of Hepatocyte nuclear factor 3-beta (Homo sapiens) (Q9Y261 whole entry, looked up): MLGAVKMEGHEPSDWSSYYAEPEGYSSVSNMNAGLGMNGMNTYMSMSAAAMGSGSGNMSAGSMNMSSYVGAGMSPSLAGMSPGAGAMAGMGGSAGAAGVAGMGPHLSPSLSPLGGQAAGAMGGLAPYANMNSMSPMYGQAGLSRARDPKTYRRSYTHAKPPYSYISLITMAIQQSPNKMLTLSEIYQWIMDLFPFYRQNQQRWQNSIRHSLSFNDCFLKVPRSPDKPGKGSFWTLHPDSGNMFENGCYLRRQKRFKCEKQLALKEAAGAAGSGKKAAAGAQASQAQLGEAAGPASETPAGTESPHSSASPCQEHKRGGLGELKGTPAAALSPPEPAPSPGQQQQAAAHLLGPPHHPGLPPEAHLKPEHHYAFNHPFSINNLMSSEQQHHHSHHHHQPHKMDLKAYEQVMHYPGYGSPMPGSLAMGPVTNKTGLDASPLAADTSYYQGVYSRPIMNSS
Method in brief: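 Endogenous transcription factor activity is captured via cis-element-driven reporter transcripts in transfected HepG2. Total RNA taken at 24 h post-dosing; labelled RT-PCR products resolved by capillary electrophoresis. Gain or loss fitted versus DMSO.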

[16] = ATG_FoxO_CIS: Attagene CIS-FACTORIAL HepG2 Assay for human Forkhead box O (FoxO) (AID 2282943); conditions: HepG2 Attagene cis-reporter, FoxO element, mRNA; actives raise or lower the signal
Method in brief: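 Endogenous transcription factor activity read from multiplexed cis-promoter reporter transcripts in transiently transfected HepG2, 24 h after dosing. Reporter RNA measured via RT-PCR plus capillary electrophoresis of FAM-labeled products; gain or loss relative to DMSO.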

[17] = ATG_GATA_CIS: Attagene CIS-FACTORIAL HepG2 Assay for human GATA Binding Protein (AID 2282944); conditions: HepG2 GATA cis-element reporter, Attagene multiplex mRNA; actives raise or lower the signal
Method in brief: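 Measures endogenous transcription factor-driven reporter mRNA in HepG2 cells transiently carrying cis-regulated constructs. 24 h dosing; RNA via oligo(dT) reverse transcription, PCR, HpaI digestion, capillary electrophoresis; fitted relative to DMSO.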

[18] = ATG_GLI_CIS: Attagene CIS-FACTORIAL HepG2 Assay for human Zinc Finger Protein GLI1 (AID 2282945); conditions: HepG2, Attagene cis-factorial reporter mRNA, GLI element; actives raise or lower the signal
Method in brief: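 Bidirectional curve fits relative to DMSO, using reporter mRNA levels from RT-PCR plus capillary electrophoresis. Cells were HepG2 transiently carrying cis-regulated reporter constructs, harvested 24 h after dosing.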

[19] = ATG_EGR_CIS: Attagene CIS-FACTORIAL HepG2 Assay for human Early Growth Response 1 (EGR1) (AID 2282938); conditions: HepG2 Attagene CIS-FACTORIAL EGR reporter mRNA; actives raise or lower the signal
Method in brief: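 After 24 h compound exposure, RNA from reporter-transfected HepG2 cells was reverse-transcribed, PCR-amplified, fluorescently labelled and resolved by capillary electrophoresis. EGR1 reporter transcript changes, up or down, were fitted against DMSO, reflecting endogenous transcription-factor activity.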

With `O=C1OC2(c3cc(Br)c(O)c(Br)c3Oc3c2cc(Br)c(O)c3Br)c2c(Cl)c(Cl)c(Cl)c(Cl)c21` the outcome [1] was “inactive”, the outcome [2] was “inactive” and the outcome [3] was “inactive”. For the same compound, the outcome [4] was “inactive”, the AC50 [5] was 15.1 µM (active) and the outcome [6] was “inactive”. For the same compound, the outcome [7] was “inactive”, the outcome [8] was “inactive” and the outcome [9] was “inactive”. For the same compound, the outcome [10] was “inactive”, the outcome [11] was “inactive” and the outcome [12] was “inactive”. The AC50 [13] was 18.2 µM (active), the outcome [14] was “inactive” and the outcome [15] was “inactive”. The outcome [16] was “inactive”, the outcome [17] was “inactive” and the outcome [18] was “inactive”.
With `CC[Si](OC(C)=O)(OC(C)=O)OC(C)=O` the outcome [1] was “inactive”, the outcome [2] was “inactive” and the outcome [3] was “inactive”. For the same compound, the outcome [4] was “inactive”, the outcome [5] was “inactive” and the outcome [6] was “inactive”. For the same compound, the outcome [7] was “inactive”, the outcome [8] was “inactive” and the outcome [9] was “inactive”. The outcome [11] was “inactive”, the outcome [19] was “inactive” and the outcome [12] was “inactive”. For the same compound, the outcome [13] was “inactive”, the outcome [14] was “inactive” and the outcome [15] was “inactive”. The outcome [16] was “inactive”, the outcome [17] was “inactive” and the outcome [18] was “inactive”.
In the case of `CCc1c(C)cc(N)c(CC)c1N`, the outcome [1] was “inactive”, the outcome [2] was “inactive” and the outcome [3] was “inactive”. The outcome [4] was “inactive”, the AC50 [5] was 79.3 µM (active) and the outcome [6] was “inactive”. For the same compound, the outcome [7] was “inactive”, the outcome [8] was “inactive” and the outcome [9] was “inactive”. For the same compound, the outcome [10] was “inactive”, the outcome [12] was “inactive” and the outcome [13] was “inactive”. The outcome [14] was “inactive”, the outcome [15] was “inactive” and the outcome [16] was “inactive”. The outcome [17] was “inactive” and the outcome [18] was “inactive”.
In the case of `BrC1CCC(Br)C(Br)CCC(Br)C(Br)CCC1Br` (stereo not given), the outcome [1] was “inactive”, the outcome [2] was “inactive” and the AC50 [3] was 23.9 µM (active). For the same compound, the outcome [4] was “inactive”, the outcome [5] was “inactive” and the AC50 [6] was 36.2 µM (active). For the same compound, the outcome [7] was “inactive”, the outcome [8] was “inactive” and the outcome [9] was “inactive”. For the same compound, the outcome [10] was “inactive”, the outcome [11] was “inactive” and the outcome [12] was “inactive”. For the same compound, the outcome [13] was “inactive”, the AC50 [14] was 143 µM (active) and the outcome [15] was “inactive”. For the same compound, the AC50 [16] was 87 µM (active), the AC50 [17] was 66.3 µM (active) and the AC50 [18] was 69.1 µM (active).
In the case of `CCCCN`, the outcome [1] was “inactive”, the outcome [2] was “inactive” and the outcome [3] was “inactive”. For the same compound, the outcome [4] was “inactive”, the outcome [5] was “inactive” and the outcome [6] was “inactive”. For the same compound, the outcome [7] was “inactive”, the outcome [8] was “inactive” and the outcome [9] was “inactive”. The outcome [10] was “inactive”, the outcome [11] was “inactive” and the outcome [12] was “inactive”. For the same compound, the outcome [13] was “inactive”, the outcome [15] was “inactive” and the outcome [16] was “inactive”. For the same compound, the outcome [17] was “inactive” and the outcome [18] was “inactive”.
With `CC(C)c1cccc(O)c1` the outcome [1] was “inactive”, the outcome [2] was “inactive” and the outcome [3] was “inactive”. For the same compound, the outcome [4] was “inactive”, the outcome [5] was “inactive” and the outcome [6] was “inactive”. The outcome [7] was “inactive”, the outcome [8] was “inactive” and the outcome [9] was “inactive”. The outcome [11] was “inactive”, the outcome [19] was “inactive” and the outcome [12] was “inactive”. The AC50 [13] was 104 µM (active), the outcome [14] was “inactive” and the outcome [16] was “inactive”. The outcome [17] was “inactive” and the outcome [18] was “inactive”.
With `CCCCC(CC)COCCC#N` (stereo not given) the outcome [1] was “inactive”, the outcome [2] was “inactive” and the outcome [3] was “inactive”. The outcome [4] was “inactive”, the outcome [5] was “inactive” and the outcome [6] was “inactive”. For the same compound, the outcome [7] was “inactive”, the outcome [8] was “inactive” and the outcome [9] was “inactive”. The outcome [10] was “inactive”, the outcome [19] was “inactive” and the outcome [12] was “inactive”. The outcome [14] was “inactive”, the outcome [15] was “inactive” and the outcome [16] was “inactive”. The outcome [17] was “inactive” and the outcome [18] was “inactive”.
For `O=C(O)CCSCCC(=O)O`, the outcome [1] was “inactive”, the outcome [2] was “inactive” and the outcome [3] was “inactive”. For the same compound, the outcome [4] was “inactive”, the outcome [5] was “inactive” and the outcome [6] was “inactive”. For the same compound, the outcome [7] was “inactive”, the outcome [8] was “inactive” and the outcome [9] was “inactive”. The outcome [10] was “inactive”, the outcome [19] was “inactive” and the outcome [12] was “inactive”. For the same compound, the outcome [13] was “inactive”, the outcome [14] was “inactive” and the outcome [15] was “inactive”. For the same compound, the outcome [16] was “inactive”, the outcome [17] was “inactive” and the outcome [18] was “inactive”.
